Holding throughout (format): functional
Assay [1] deals with Plasmodium falciparum. Nature of the assay: GSK_TCMDC: Inhibition of Plasmodium falciparum 3D7 in whole red blood cells, using parasite LDH activity as an index of growth. Test compounds present at 2uM.
Assay [2] concerns Plasmodium falciparum. Nature of the assay: GSK_TCMDC: Inhibition of Plasmodium falciparum Dd2 in whole red blood cells, using parasite LDH activity as an index of growth. Test compounds present at 2uM.
Assay [3] has as its system HepG2. The assay is described as follows: GSK_TCMDC: Percent inhibition of human HepG2 cell line. Test compounds present at 10uM.

Data on 28 compounds can be found in ChEMBL document CHEMBL1157539, “Thousands of chemical starting points for antimalarial lead identification” (Nature, 2010).

The structures appear in SMILES notation.

Turning to `C=C(NC(=O)c1cc(C)cc(C)c1)C(=O)OC`, the figures for the Inhibition in assay [1], in assay [2] and in assay [3] were 95%, 0% and 21%, respectively.
In the case of `CN(C)Cc1ccc(-c2ccc3ccnc(N)c3c2)cc1`, the Inhibition (in general, the change of the read-out against control, counted positive when it falls) in assay [1] is given as 100%; in assay [2] it was 100%; in assay [3], 20%.
In the case of `COc1cc2nccc(Nc3ccc(Oc4ccccc4)cc3)c2cc1OC.Cl`, the Inhibition was 100% in assay [1], 99% in assay [2] and 13% in assay [3].
For the compound `CCc1cc2c(Sc3nnc(N)s3)ncnc2s1`, the figures for the Inhibition in assay [1], in assay [2] and in assay [3] were 99%, 65% and 0%, respectively.
On to `COc1ccc(N2CCN(CCCN3CCN(C(=O)c4ccc(/C=C/c5ccc(Cl)c(Cl)c5)cc4)CC3)CC2)c(OC)c1.O=C(O)/C=C/C(=O)O`, for which the Inhibition in assay [1] is given as 93%; in assay [2] it was 52%; in assay [3], 47%.
Consider `CN1CCN(c2ccnc3cc4c(cc23)N(C(=O)Nc2ccc(-c3ccncc3)c3ccccc23)CC4)CC1.Cl`, for which the Inhibition in assay [1] is 100%; in assay [2], 97%; in assay [3] it was 10%.
For the compound `COc1cccc(CCNc2nc(NCc3ccccc3)c3cc(OC)c(OC)cc3n2)c1`, the Inhibition turned out to be 100% in assay [1], 99% in assay [2] and 20% in assay [3].
For `CC(C)(C)c1ccc(CNC(=O)c2ccc(-c3nc4ccc(Cl)cc4[nH]3)cc2)cc1`, in that order: 93%, 2% and 14%.
For `O=C(O)C(F)(F)F.c1cc(CNC2CCCC2)cc(-c2ccc(CNc3ccc4ncccc4c3)cc2)c1`, in that order: 98%, 24% and 32%.
With `Cc1cccc2nc(-c3ccc(-c4ccc(NC(=O)NCc5ccccc5)cc4)s3)[nH]c12`, the Inhibition in assay [1] was 93%; in assay [2], 8%; in assay [3] it was 79%.
The matching figures for `COc1ccc(C(=O)Nc2ccc3oc(-c4ccc(C(F)(F)F)cc4)cc3c2)cc1CCCN(C)C`: 98%, 27% and 98%.
Regarding `Cc1cccc2nc(-c3ccc(-c4cccc(NC(=O)c5cnn6cccnc56)c4)cc3)[nH]c12`, the Inhibition in assay [1] was found to be 91%; in assay [2], 29%; in assay [3], 100%.
For `Cc1n[nH]c2cc(Nc3nccc(Nc4ccc(Oc5ccccc5)cc4)n3)ccc12.Cl`, the Inhibition came out at 100% in assay [1], 98% in assay [2] and 8% in assay [3].
For the compound `Cn1nccc1C(=O)NCCNCc1cccc(-c2cccc(-c3nc4cc(F)ccc4[nH]3)c2)c1.O=C(O)C(F)(F)F`, the Inhibition in assay [1] was 100%; in assay [2], 7%; in assay [3] it was 38%.
Turning to `NC1CCN(Cc2cccc(-c3ccc(-c4nc5ccccc5[nH]4)cc3)c2)C1.O=C(O)C(F)(F)F` (centres undefined), the figures for the Inhibition in assay [1], in assay [2] and in assay [3] were 100%, 58% and 24%, respectively.
As to `Cc1sc2ncnc(Sc3nnc(N)s3)c2c1C`, the Inhibition in assay [1] is reported as 100%; in assay [2], 100%; in assay [3], 9%.
On to `COc1ccc(-c2nonc2NC(=O)c2ccc(OC(C)C)cc2)cc1OC`, for which the results for the Inhibition in assay [1], in assay [2] and in assay [3] were 100%, 99% and 11%, respectively.
Regarding `Fc1ccc2[nH]c(-c3ccc(-c4ccc(CNCCc5ccncc5)cc4)s3)nc2c1.O=C(O)C(F)(F)F`, the results for the Inhibition in assay [1], in assay [2] and in assay [3] were 99%, 100% and 34%, respectively.
For `CN(C)Cc1ccc(-c2cccc(NC(=O)c3cccc(Cl)c3)c2)cc1.O=C(O)C(F)(F)F`, in that order: 96%, 12% and 18%.
For `O=C(Cn1c(CCc2cccc(F)c2F)nc(=O)c2cccnc21)N(Cc1ccc(-c2ccc(C(F)(F)F)cc2)cc1)C1CCN(C2CCOCC2)CC1.O=C(O)C(O)C(O)C(=O)O`, the figures for the Inhibition in assay [1], in assay [2] and in assay [3] were 94%, 67% and 100%, respectively.
On to `O=C(Nc1ccc(Cl)cc1)N[C@H]1CCN(Cc2ccc(OCCCN3CCCCC3)cc2)C1`, for which the figures for the Inhibition in assay [1], in assay [2] and in assay [3] were 100%, 0% and 29%, respectively.
Regarding `Cc1cccc2nc(-c3ccc(-c4ccc(CNCc5cnn(-c6ccccc6)n5)cc4)s3)[nH]c12.O=C(O)C(F)(F)F`, the figures for the Inhibition in assay [1], in assay [2] and in assay [3] were 97%, 48% and 16%, respectively.
For `O=C(O)C(F)(F)F.O=S(=O)(NCCN1CCCC1)c1ccc(-c2ccc(CNCc3ccccc3)cc2)cc1F`, in that order: 83%, 39% and 35%.
Take `COc1cc(Nc2nc(N)c3cc(OC)c(OC)cc3n2)cc(OC)c1.Cl`: the Inhibition is 100% in assay [1], 100% in assay [2] and 7% in assay [3].
Consider `CN1CCN(CCCN(Cc2cccc(-c3cccc(CNC4CCCC4)c3)c2)C(=O)/C=C/c2ccccc2)CC1.O=C(O)C(F)(F)F`, for which the Inhibition is reported as 100% in assay [1], 99% in assay [2] and 84% in assay [3].
The matching figures for `CCc1c(C(=O)NC2CCC(N3CCC(c4ccccc4C)CC3)CC2)[nH]c2ccc(Br)cc12` (centres undefined): 100%, 99% and 81%.
`COc1ccc2[nH]c(C)cc(=NN=Cc3cc(C)ccc3O)c2c1`: the values for the Inhibition in assay [1], in assay [2] and in assay [3] were 100%, 100% and 78%, respectively.
With `Cn1ccnc1-c1nc2ccccn2c1NCC(=O)Nc1ccccc1N1CCCCC1`, the Inhibition is 85% in assay [1], 57% in assay [2] and 16% in assay [3].
